# Compound activity: PubChem BioAssay, National Center for Advancing Translational Sciences (NCATS)
# Sm TGR block = qHTS Assay for the Inhibitors of Schistosoma Mansoni Peroxiredoxins | 3% of 360,000 active | Schistosoma mansoni thioredoxin glutathione reductase (TGR), Q962Y6 | AID 485364, 2010 | Potency, µM (titrated, usually from 114 µM), for the others: at the highest dose activity change, negative = inhibition, hits mostly inhibitors | purified TGR, DTNB reduction, TNB absorbance 405 nm; further: potency means the concentration at half of the fitted maximal effect; on the % scale 0 is the no-effect control and ±100 the full control effect; nearly all actives have a fitted effect of over 60% in size
#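 Kinetic colorimetric format: TGR-catalysed, NADPH-driven DTNB reduction monitored via TNB absorbance. Enzyme dispensed at 20 nM; compound exposure 15 min at room temperature before reaction start.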
# LmPK inhibitor = qHTS Assay for Inhibitors of Leishmania Mexicana Pyruvate Kinase (LmPK). Q27686. purified LmPK, Kinase-Glo ATP luminescence, 1 h. Potency, µM (highest dose often 57.5 µM), for the others: top-dose activity change, negative = inhibition, hits mostly inhibitors. 0.37% of 290,000 active. AID 1721, 2009; further: potency means the concentration at half of the fitted maximal effect; on the % scale 0 is the no-effect control and ±100 the full control effect
#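 0.1 nM LmPK, 0.5 mM PEP, 0.1 mM ADP; 50 mM imidazole pH 7.2, 7 mM MgCl2, 50 mM KCl; 1 h RT. Kinase-Glo luminescence readout, normalized to no-enzyme (full inhibition) and uninhibited wells.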
# Tb PYK inh = qHTS of Trypanosoma Brucei Inhibitors | pyruvate kinase (Trypanosoma brucei), Q57TT1 | TbPYK enzyme, Kinase-Glo Plus ATP luminescence, 45 min | Potency, µM (highest dose often 76.8 µM), for the others: top-dose activity, negative = inhibition, usual class: inhibitors | 0.12% of 410,000 active; further: potency means the concentration at half of the fitted maximal effect; on the % scale 0 is the no-effect control and ±100 the full control effect; nearly all actives have a fitted effect of over 50% in size
#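 ADP (130 uM final) triggers the TbPYK reaction after compound addition; incubation is 45 min at room temperature. Kinase-Glo Plus is then added and luminescence imaged. Normalized data are fitted to concentration-effect curves.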
# Cycloheximide cs = Cycloheximide Counterscreen for Small Molecule Inhibitors of Shiga Toxin | 12% of 300,000 active | cell reporter, cycloheximide protein synthesis inhibition counterscreen | AID 2314, 2010 | max response, %; in the data active means max response mostly above about 13%, no sharp cut-off; inactive means mostly below about 14%; further: read at 38.3 µM for the half of the compounds with a filed dose; 0% is about no effect
# FBPA Giardia inh = qHTS Assay for Inhibitors of Fructose-1,6-bisphosphate Aldolase from Giardia Lamblia. purified Giardia FBPA. Potency, µM (doses to about 59.6 µM), without a hit: at the top dose activity, negative = inhibition, most hits filed as inhibitors. 0.71% of 290,000 active. AID 2451, 2010; further: potency means the concentration at half of the fitted maximal effect; on the % scale 0 is the no-effect control and ±100 the full control effect; nearly all actives have a fitted effect of over 55% in size
# Target sequence (A8B2U2 whole entry, looked up): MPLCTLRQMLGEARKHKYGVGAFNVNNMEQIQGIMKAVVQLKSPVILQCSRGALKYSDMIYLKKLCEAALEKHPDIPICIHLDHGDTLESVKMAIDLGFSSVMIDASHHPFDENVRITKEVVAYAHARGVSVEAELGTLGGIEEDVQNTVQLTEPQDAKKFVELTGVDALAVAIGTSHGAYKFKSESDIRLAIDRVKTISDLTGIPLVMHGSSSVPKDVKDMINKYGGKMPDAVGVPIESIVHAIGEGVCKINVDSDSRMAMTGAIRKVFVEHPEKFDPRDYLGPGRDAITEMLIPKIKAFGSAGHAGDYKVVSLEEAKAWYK
#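 40 nM FBPA preincubated 10 min at RT with compound (up to 57.5 uM final), then substrate plus GAPDH/TPI/NAD/arsenate coupling and diaphorase/resazurin added. Fluorescence read after 20 min at RT, 525/598 nm.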
# Shiga inhibitor = A qHTS for Small Molecule Inhibitors of Shiga Toxin | Vero cells, Shiga toxin protein synthesis inhibition reporter | inhibition, % at 38.7 µM | 9.2% of 290,000 active | AID 2315, 2010; in the data active means inhibition mostly above about 28%, no sharp cut-off; inactive means mostly below about 43%; further: 0% is about no effect
# * = called active by the depositor; ? = inconclusive; · = not tested or not shown; ! = a repeat was not active. This is one part of a sample in which hits are shown more often than they occur. Unless noted, the call rests on the fitted dose curve; in most records, active means well fitted curve in the direction sought with a large enough effect; inconclusive means small, poorly fitted or top-dose-only effect, or another doubt; inactive means no such curve, though single readings can be large; an effect the other way counts as inactive or inconclusive.
SMILES,Sm TGR block,LmPK inhibitor,Tb PYK inh,Cycloheximide cs,FBPA Giardia inh,Shiga inhibitor
O=C(Nc1nc(-c2ccccc2)cs1)c1ccccc1F,4%,5%,2%,41*,4%,62*
CN(C)c1ccc(C=NN2C(=O)CSC2=S)c(Cl)c1,·,·,-1%,·,·,·
CC(C)Oc1ccc(Cc2cnc(=S)[nH]c2N)cc1,71µM*,1%,-9%,-2,-14%,-5
Cc1ccc(N=Cc2nc(-c3ccco3)oc2O)cc1,-14%,-21%,-2%,29*,-4%,101*
Cc1cc(NC(=O)c2cccc(S(=O)(=O)Nc3cccc(C(=O)O)c3)c2)no1,-1%,3%,2%,6,10%,4
Cn1c(=O)cc(SCC(=O)NCc2ccc(F)cc2)c2cc(Cl)ccc21,0%,·,6%,·,·,·
NC(=O)Cn1nnc(-c2ccc(C(F)(F)F)cc2)n1,-2%,3%,-5%,17,6%,32*
CCOC(=O)c1ccccc1NC(=O)Cn1ccn2nc(-c3ccc(OCC)cc3)cc2c1=O,-5%,·,-7%,·,·,·
CNC(=O)c1sc(-c2cccnc2)nc1C,4%,-4%,2%,-4,-1%,-14
CC(=O)Nc1ccc(NC(=O)Nc2ccc(C)c(C)c2)cc1,·,-1%,6%,2,2%,22
Brc1ccc(Sc2cnc3ccccc3n2)cc1,3%,-2%,5%,33*,6%,76*
CC(C)(C)C(=O)c1c(N)[nH]c(C(=O)c2ccccc2)c1-c1ccc(C(F)(F)F)cc1,·,·,2%,·,·,·
COc1ccc(-c2noc(CN3CCC(Cc4ccccc4)CC3)n2)cc1,-3%,-3%,-22%,-2,1%,-6
Cc1ccc(C(=O)NC(=S)NNC(=O)c2ccccc2O)cc1,9%,3%,-8%,19*,?,54*
O=C(Nc1ccc(-c2nc3cccnc3s2)cc1)c1cccnc1Cl,16%,11%,0%,66*,4%,57*
C/C(=N\O)c1sc(-c2ccccc2)nc1C,1%,?,-1%,46*,-1%,98*
O=C(Nc1ccc2c(c1)OCO2)c1cnn2cccnc12,6%,-18%,-9%,49*,-1%,74*
Cc1cccc(NC(=O)c2cc(=O)c3ccccc3o2)c1,-7%,2%,-7%,24*,-4%,27
COc1cccc2oc3cc(C#Cc4ccccn4)ccc3c(=O)c12,7.9µM*,-3%,-17%,27*,-15%,35*
COc1ccc(C(=O)C2CCCN(C(=O)CCc3scnc3C)C2)c(C)c1 (centres undefined),32µM*,-2%,-4%,47*,?,92*
CCOc1cccc(/C(O)=C2/C(=O)C(=O)N(CCN3CCOCC3)C2c2ccncc2)c1 (centres undefined),·,1%,·,-3,-3%,1
COC(=O)c1cccc(OCC(O)Cn2cnc3cc(C)c(C)cc32)c1 (centres undefined),17%,19%,-5%,5,-5%,-11
CC(C)OC(=O)CSc1nnc(Cc2ccccc2)n1Cc1ccco1,22µM*,0%,-20%,5,-3%,1
CC(=O)Nc1nc(-c2ccc3c(c2)CCO3)cs1,20%,-7%,-5%,29*,-5%,74*
Cc1ccc(CN(C(=O)COc2ccccc2Cl)c2ccccn2)o1,40µM*,·,-22%,·,·,·
Cc1cccc(/C=N\NC(=O)c2ccccc2-n2cccc2)c1,8%,-3%,1%,21,-2%,37
Cc1c(C(=O)NCCN(C)C)oc2c1-c1nn(Cc3ccccc3Cl)cc1CC2,8%,·,4%,·,·,·
Clc1ccc(N=C2SCC3CCCCN23)cc1 (centres undefined),44%,-4%,3%,70*,6%,77*
